Results from PubChem BioAssay AID1159580 (chemical genetic matrix, 2015).
Several values for one entry are separate records, joined by “and”; a condition that tells them apart may be missing. Equal entries are not always repeated. The whole screen tested about 5,500 compounds, of which about 2,000 (36%) were called active. Inconclusive results (about 18%) are left out. Rule as the data show it: active = normalized growth mostly below about 0.91 (no sharp cut-off); inconclusive = no clear call, values can overlap the other calls; inactive = mostly above about 0.92. Some of the results follow.

Test: chemical genetic growth profiling, strain panel (AID 1159580);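 also: tested at 20 µM; growth read once vehicle control cultures reached saturation at 30 °C; 1 = growth at the plate median or of vehicle wells; lower values mean less growth of the strain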
Conditions: S. cerevisiae deletion strains, growth OD

Measured: normalized growth

COS(C)(=O)=O
inactive: locus YAL013W, strain DEP1, stronger effect = lower value 1 | locus YAL021C, strain ccr4, stronger effect = lower value 0.997 | locus YAL026C, strain drs2, stronger effect = lower value 1 | locus YAL030W, strain snc1, stronger effect = lower value 0.996 | locus YBL061C, strain skt5, stronger effect = lower value 0.992 | locus YBR009C, strain hhf1, stronger effect = lower value 1 | locus YBR021W, strain FUR4, stronger effect = lower value 1 | locus YBR023C, strain chs3, stronger effect = lower value 0.994 | locus YBR171W, strain sec66, stronger effect = lower value 0.978 | locus YBR229C, strain ROT2, stronger effect = lower value 1.01 | locus YBR231C, strain swc5, stronger effect = lower value 0.969 | locus YBR279W, strain paf1, stronger effect = lower value 1 | locus YCL011C, strain gbp2, stronger effect = lower value 1.02 | locus YCL016C, strain dcc1, stronger effect = lower value 1 | locus YCL029C, strain bik1, stronger effect = lower value 1.02 | locus YCL069W, strain vba3, stronger effect = lower value 1 | locus YCR088W, strain abp1, stronger effect = lower value 0.993 | locus YDL005C, strain med2, stronger effect = lower value 0.979 | locus YDL035C, strain GPR1, stronger effect = lower value 1.02 | locus YDL040C, strain nat1, stronger effect = lower value 0.993 | locus YDL074C, strain BRE1, stronger effect = lower value 0.986 | locus YDL101C, strain DUN1, stronger effect = lower value 1 | locus YDL134C, strain PPH21, stronger effect = lower value 1 | locus YDL185W, strain tfp1, stronger effect = lower value 1.01 | locus YDL192W, strain arf1, stronger effect = lower value 1.01 | locus YDR001C, strain nth1, stronger effect = lower value 0.997 | locus YDR069C, strain doa4, stronger effect = lower value 1.01 | locus YDR101C, strain arx1, stronger effect = lower value 1.01 | locus YDR137W, strain rgp1, stronger effect = lower value 1.02 | locus YDR150W, strain NUM1, stronger effect = lower value 1 | locus YDR159W, strain sac3, stronger effect = lower value 0.944 | locus YDR162C, strain NBP2, stronger effect = lower value 0.993 | locus YDR195W, strain ref2 0.948 | locus YDR297W, strain sur2, stronger effect = lower value 0.982 | locus YDR318W, strain mcm21, stronger effect = lower value 1.03 | locus YDR334W, strain swr1, stronger effect = lower value 0.988 | locus YDR335W, strain msn5, stronger effect = lower value 1 | locus YDR388W, stronger effect = lower value 1.01 | locus YDR392W, strain spt3, stronger effect = lower value 0.947 | locus YDR502C, strain sam2, stronger effect = lower value 0.994 | locus YEL003W, strain gim4, stronger effect = lower value 0.989 | locus YEL037C, strain rad23, stronger effect = lower value 1 | locus YEL061C, strain CIN8 (second series), stronger effect = lower value 0.998 | locus YEL061C, strain CIN8, stronger effect = lower value 1.01 | locus YER015W, strain faa2, stronger effect = lower value 1.02 | locus YER016W, strain bim1, stronger effect = lower value 0.98 | locus YER110C, stronger effect = lower value 1.02 | locus YER111C, strain swi4, stronger effect = lower value 0.998 | locus YER155C, strain BEM2 (second series), stronger effect = lower value 0.976 | locus YER155C, strain BEM2, stronger effect = lower value 1.01 | locus YER167W, strain BCK2, stronger effect = lower value 1.02 | locus YFR010W, strain ubp6, stronger effect = lower value 0.995 | locus YGL078C, strain dbp3, stronger effect = lower value 0.999 | locus YGL086W, strain mad1, stronger effect = lower value 1.02 | locus YGL167C, strain pmr1, stronger effect = lower value 0.997 | locus YGL173C, strain kem1, stronger effect = lower value 1 | locus YGL227W, strain vid30, stronger effect = lower value 0.978 | locus YGL240W, strain doc1, stronger effect = lower value 0.957 | locus YGL248W, strain PDE1, stronger effect = lower value 1 | locus YGL253W, strain hxk2, stronger effect = lower value 1 | locus YGR078C, strain PAC10, stronger effect = lower value 0.986 | locus YGR135W, strain pre9, stronger effect = lower value 0.966 | locus YGR229C, strain SMI1, stronger effect = lower value 0.993 | locus YGR252W, strain gcn5, stronger effect = lower value 1.02 | locus YHR013C, strain ard1, stronger effect = lower value 1 | locus YHR027C, strain rpn1, stronger effect = lower value 0.983 | locus YHR030C, strain SLT2, stronger effect = lower value 1.01 and 1 | locus YHR079C, strain IRE1 (second series), stronger effect = lower value 1.02 | locus YHR079C, strain IRE1, stronger effect = lower value 0.999 | locus YHR094C, strain hxt1, stronger effect = lower value 1.02 | locus YHR129C, strain ARP1, stronger effect = lower value 1.01 | locus YHR142W, strain chs7, stronger effect = lower value 1.01 | locus YHR200W, strain rpn10, stronger effect = lower value 1.02 | locus YIL066C, strain RNR3, stronger effect = lower value 1.04 | locus YIL073C, strain SPO22, stronger effect = lower value 1.09 | locus YIL125W, strain kgd1, stronger effect = lower value 1.02 | locus YIR030C, strain dcg1, stronger effect = lower value 1.02 | locus YJL092W, strain hpr5, stronger effect = lower value 1 | locus YJL095W, strain BCK1 (second series), stronger effect = lower value 0.995 | locus YJL095W, strain BCK1, stronger effect = lower value 1 | locus YJL115W, strain asf1, stronger effect = lower value 0.982 | locus YJL129C, strain trk1, stronger effect = lower value 0.971 | locus YJL134W, strain LCB3, stronger effect = lower value 1.01 | locus YJL154C, strain vps35, stronger effect = lower value 0.988 | locus YJL164C, strain tpk1, stronger effect = lower value 0.996 | locus YJL166W, strain qcr8, stronger effect = lower value 1 | locus YJL168C, strain set2, stronger effect = lower value 1.02 | locus YJL187C, strain SWE1 (second series), stronger effect = lower value 1 | locus YJL187C, strain SWE1, stronger effect = lower value 0.992 | locus YJR043C, strain POL32, stronger effect = lower value 1.03 | locus YJR066W, strain TOR1, stronger effect = lower value 0.974
